Laboratory results as given in publication PMC5515408, “Sequence-specific DNA binding by MYC/MAX to low-affinity non-E-box motifs”.
Over roughly 5,000 sequences, “log2 normalized fluorescence” has its median near 0.089; the highest 2% begin near 0.81. The entries come from a sample that favours the highest values as a whole.

Target: MYC (p64);MAX (p21), in MYC:MAX (human;human, UniProt P01106-1;P61244-2 1-439;1-151, |)
Experiment: protein-binding microarray (anti-MAX antibody); PBM: 15 mM Tris-HCl pH 7.5, 100 mM KCl, 0.075% NP40, 7.5 mM beta-mercaptoethanol, 375 ng/ul BSA, 8 ng/ul poly(dA-dT):(dA-dT), 550 ng complex, 60 min, room tempe; high values mean tight binding
Conditions: protein: recombinant;recombinant; tags: 6xHis;6xHis; copies: 1;1; label: 3' end of printed strand (linker) attached to glass slide; dsDNA, one strand shown
How it was run: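 Binding, given as log2 normalized fluorescence, was measured on a custom Agilent glass array. The array bore ~5000 unique 12-nt sequences spotted in triplicate and converted to double strands by primer extension. It was incubated with 550 ng of human His-tagged MYC:MAX or MAX:MAX dimers from E. coli for 60 min at room temperature in Tris-KCl buffer, pH 7.5, with NP40, BSA and poly(dA-dT) competitor, and bound protein was detected with anti-MAX and secondary antibodies and scanned at 543 nm.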

MYC (p64);MAX (p21), in MYC:MAX, sequence (P01106 16-454, chain 1 of 2): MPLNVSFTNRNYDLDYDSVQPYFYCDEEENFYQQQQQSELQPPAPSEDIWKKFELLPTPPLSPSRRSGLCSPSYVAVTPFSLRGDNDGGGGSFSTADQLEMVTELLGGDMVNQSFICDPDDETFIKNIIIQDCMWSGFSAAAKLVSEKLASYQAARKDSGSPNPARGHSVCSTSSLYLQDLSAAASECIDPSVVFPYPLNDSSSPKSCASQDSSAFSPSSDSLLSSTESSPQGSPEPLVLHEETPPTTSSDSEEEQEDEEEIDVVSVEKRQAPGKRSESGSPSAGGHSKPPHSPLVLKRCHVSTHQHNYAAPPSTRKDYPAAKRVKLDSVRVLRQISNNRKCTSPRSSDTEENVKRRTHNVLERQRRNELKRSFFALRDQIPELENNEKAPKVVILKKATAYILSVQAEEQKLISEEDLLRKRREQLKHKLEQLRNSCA
MYC (p64);MAX (p21), in MYC:MAX, sequence (P61244 other isoform, or with tags, fused parts or gaps |, chain 2 of 2): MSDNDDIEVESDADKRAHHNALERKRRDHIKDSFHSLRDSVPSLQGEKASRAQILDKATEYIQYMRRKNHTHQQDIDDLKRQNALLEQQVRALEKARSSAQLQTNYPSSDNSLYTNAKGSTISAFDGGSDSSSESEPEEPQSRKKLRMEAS

| Sequence | binding signal |
| --- | --- |
| CCGGCTGAAAGGGGGTATTAATAGCTAAGATTACTATATCGACG | 0.83 log2 normalized fluorescence |
| CCGGCTGAGGGGGAGTATTAATAGCTAAGATTACTATATCGACG | 0.823 log2 normalized fluorescence |
| CCGGCTGACCAAGTGTATTAATAGCTAAGATTACTATATCGACG | 0.214 log2 normalized fluorescence |
| CCGGCGACCACGTGGTATTAATAGCTAAGATTACTATATCGACG | 0.741 log2 normalized fluorescence |
| CCGGCAGACACTTGGTATTAATAGCTAAGATTACTATATCGACG | 0.421 log2 normalized fluorescence |
| CCGGCTAACACGTGGTATTAATAGCTAAGATTACTATATCGACG | 0.946 log2 normalized fluorescence |
| CCGGCTCACACGCGGTTTTAATAGCTAAGATTACTATATCGACG | 0.822 log2 normalized fluorescence |
| CCGGCTGACACTTTGTATTAATAGCTAAGATTACTATATCGACG | 0.302 log2 normalized fluorescence |
| CCGGCTGACACGTGAGGTTAATAGCTAAGATTACTATATCGACG | 0.702 log2 normalized fluorescence |
| CCGGCTGACACGTGCAATTAATAGCTAAGATTACTATATCGACG | 0.779 log2 normalized fluorescence |
| CCGGCGGACACGTGGAGTTAATAGCTAAGATTACTATATCGACG | 0.745 log2 normalized fluorescence |
| CCGGCTGACTCCAAGTATTAATAGCTAAGATTACTATATCGACG | 0.0835 log2 normalized fluorescence |
| CCGGCTCACACGTGATATTAATAGCTAAGATTACTATATCGACG | 0.75 log2 normalized fluorescence |
| CCGGCTGAGCCGCTGTATTAATAGCTAAGATTACTATATCGACG | 0.0565 log2 normalized fluorescence |
| CCGGCAATCACGTGGTATTAATAGCTAAGATTACTATATCGACG | 0.75 log2 normalized fluorescence |
| CCGGCTCTTACGTGGTATTAATAGCTAAGATTACTATATCGACG | 0.358 log2 normalized fluorescence |
| CCGGCTGAACGAAAGTATTAATAGCTAAGATTACTATATCGACG | 0.0903 log2 normalized fluorescence |
| CCGGCTTACACATGCTATTAATAGCTAAGATTACTATATCGACG | 0.812 log2 normalized fluorescence |
| CCGGCTGAAAAGAGGTATTAATAGCTAAGATTACTATATCGACG | -0.00138 log2 normalized fluorescence |
| CCGGCTTACACGTGGGATTAATAGCTAAGATTACTATATCGACG | 0.81 log2 normalized fluorescence |
| CCGGCTGACCACATGTATTAATAGCTAAGATTACTATATCGACG | 0.581 log2 normalized fluorescence |
| CCGGCTGAAGGCGTGTATTAATAGCTAAGATTACTATATCGACG | 0.409 log2 normalized fluorescence |
| CCGGCTGAGTATACGTATTAATAGCTAAGATTACTATATCGACG | 0.0171 log2 normalized fluorescence |
| CCGGCTGAAACGTTGTATTAATAGCTAAGATTACTATATCGACG | 0.435 log2 normalized fluorescence |
| CCGGCTGACGCGTCGTATTAATAGCTAAGATTACTATATCGACG | 0.46 log2 normalized fluorescence |
| CCGGCTGATGTTAGGTATTAATAGCTAAGATTACTATATCGACG | 0.122 log2 normalized fluorescence |
| CCGGCTTACACGTGGCGTTAATAGCTAAGATTACTATATCGACG | 0.878 log2 normalized fluorescence |

| Sequence | binding signal |
| --- | --- |
| CCGGCTGACACGTGACCTTAATAGCTAAGATTACTATATCGACG | 0.633 log2 normalized fluorescence |
| CCGGCTGACGTCACGTATTAATAGCTAAGATTACTATATCGACG | 0.246 log2 normalized fluorescence |
| CCGGCTGAAAGGCCGTATTAATAGCTAAGATTACTATATCGACG | 0.17 log2 normalized fluorescence |
| CCGGCTGAACCAACGTATTAATAGCTAAGATTACTATATCGACG | 0.302 log2 normalized fluorescence |
| CCGGCTGTCATGTGGTATTAATAGCTAAGATTACTATATCGACG | 0.631 log2 normalized fluorescence |
| CCGGCTGAGGGACGGTATTAATAGCTAAGATTACTATATCGACG | 0.0602 log2 normalized fluorescence |
| CCGGCTGACACGCATTATTAATAGCTAAGATTACTATATCGACG | 0.524 log2 normalized fluorescence |
| CCGGCTGACACATGGTTTTAATAGCTAAGATTACTATATCGACG | 0.817 log2 normalized fluorescence |
| CCGGCGTACACGTGGTATTAATAGCTAAGATTACTATATCGACG | 0.671 log2 normalized fluorescence |
| CCGGCTGACACGTTAGATTAATAGCTAAGATTACTATATCGACG | 0.482 log2 normalized fluorescence |
| CCGGCTGACCCGTGGTCTTAATAGCTAAGATTACTATATCGACG | 0.399 log2 normalized fluorescence |
| CCGGCTGACGACAGGTATTAATAGCTAAGATTACTATATCGACG | 0.106 log2 normalized fluorescence |
| CCGGCTGACACGTGCTGTTAATAGCTAAGATTACTATATCGACG | 0.743 log2 normalized fluorescence |
| CCGGCTGAGTGATCGTATTAATAGCTAAGATTACTATATCGACG | 0.194 log2 normalized fluorescence |
| CCGGCTAGCACGTGGTATTAATAGCTAAGATTACTATATCGACG | 0.917 log2 normalized fluorescence |
| CCGGCCAGCACGTGGTATTAATAGCTAAGATTACTATATCGACG | 0.793 log2 normalized fluorescence |
| CCGGCTGAACTCGAGTATTAATAGCTAAGATTACTATATCGACG | 0.253 log2 normalized fluorescence |
| CCGGCTGAGTCGGGGTATTAATAGCTAAGATTACTATATCGACG | 0.126 log2 normalized fluorescence |
| CCGGCTGATCAAGGGTATTAATAGCTAAGATTACTATATCGACG | 0.0432 log2 normalized fluorescence |
| CCGGCTGACCTGTTGTATTAATAGCTAAGATTACTATATCGACG | 0.216 log2 normalized fluorescence |
| CCGGCTGATACGTGGTCTTAATAGCTAAGATTACTATATCGACG | 0.408 log2 normalized fluorescence |
| CCGGCTGAACCAGTGTATTAATAGCTAAGATTACTATATCGACG | 0.036 log2 normalized fluorescence |
| CCGGCTGAGTTCCCGTATTAATAGCTAAGATTACTATATCGACG | 0.0824 log2 normalized fluorescence |
| CCGGCGCACACGTGCTATTAATAGCTAAGATTACTATATCGACG | 0.875 log2 normalized fluorescence |
| CCGGCTGAGTGAGTGTATTAATAGCTAAGATTACTATATCGACG | 0.08 log2 normalized fluorescence |
| CCGGCTTACAAGTGTTATTAATAGCTAAGATTACTATATCGACG | 0.479 log2 normalized fluorescence |
